Measured values from PubChem BioAssay AID1159580 (chemical genetic matrix, 2015).
“And” between values parts separate entries of the source, which are not always exact repeats. Equal values may be shown once. Among all 5,500 compounds or so, about 2,000 (36%) were called active. Inconclusive results (about 18%) are left out. No stated cut-off is given here; in the data, active means normalized growth mostly below about 0.91 (no sharp cut-off); inconclusive means no clear call, values can overlap the other calls; inactive means mostly above about 0.92. This is one part of the list.

Assay: chemical genetic growth profiling, strain panel (AID 1159580);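 further: tested at 20 µM; growth read once vehicle control cultures reached saturation at 30 °C; 1 = growth at the plate median or of vehicle wells; lower values mean less growth of the strain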
Details: S. cerevisiae deletion strains, growth OD

Measured: normalized growth

O=C(C1CCCCC1)N1CC(=O)N2CCc3ccccc3C2C1 (stereo not drawn)
inactive: locus YAL021C, strain ccr4, active compounds read low 0.999 | locus YAL026C, strain drs2, active compounds read low 1 | locus YAL030W, strain snc1, active compounds read low 1.01 | locus YAL040C, strain CLN3, active compounds read low 1.05 | locus YBL061C, strain skt5, active compounds read low 1.01 | locus YBR009C, strain hhf1, active compounds read low 1.01 | locus YBR021W, strain FUR4, active compounds read low 0.993 | locus YBR023C, strain chs3, active compounds read low 1.02 | locus YBR171W, strain sec66, active compounds read low 1.01 | locus YBR229C, strain ROT2, active compounds read low 1 | locus YBR231C, strain swc5, active compounds read low 0.983 | locus YBR279W, strain paf1, active compounds read low 1.01 | locus YCL011C, strain gbp2, active compounds read low 1.03 | locus YCL016C, strain dcc1, active compounds read low 1.04 | locus YCL029C, strain bik1, active compounds read low 1.01 | locus YCL061C, strain MRC1 (second series), active compounds read low 1 | locus YCL061C, strain MRC1, active compounds read low 1.01 | locus YCL069W, strain vba3, active compounds read low 1.01 | locus YCR088W, strain abp1, active compounds read low 1.01 | locus YDL005C, strain med2, active compounds read low 1.01 | locus YDL035C, strain GPR1, active compounds read low 1 | locus YDL040C, strain nat1, active compounds read low 0.992 | locus YDL074C, strain BRE1, active compounds read low 1.01 | locus YDL101C, strain DUN1, active compounds read low 1.01 | locus YDL134C, strain PPH21, active compounds read low 1 | locus YDL185W, strain tfp1, active compounds read low 1.01 | locus YDL192W, strain arf1, active compounds read low 1.01 | locus YDR001C, strain nth1, active compounds read low 1 | locus YDR069C, strain doa4, active compounds read low 0.978 | locus YDR101C, strain arx1, active compounds read low 1.03 | locus YDR137W, strain rgp1, active compounds read low 1.03 | locus YDR159W, strain sac3, active compounds read low 0.976 | locus YDR162C, strain NBP2, active compounds read low 1 | locus YDR195W, strain ref2 0.981 | locus YDR297W, strain sur2, active compounds read low 1.01 | locus YDR318W, strain mcm21, active compounds read low 1.02 | locus YDR334W, strain swr1, active compounds read low 1.01 | locus YDR335W, strain msn5, active compounds read low 0.999 | locus YDR363W, strain ESC2, active compounds read low 1.04 | locus YDR388W, active compounds read low 1.01 | locus YDR392W, strain spt3, active compounds read low 0.862 | locus YDR502C, strain sam2, active compounds read low 1.01 | locus YEL003W, strain gim4, active compounds read low 0.995 | locus YEL037C, strain rad23, active compounds read low 0.999 | locus YEL061C, strain CIN8 (second series), active compounds read low 1 | locus YEL061C, strain CIN8, active compounds read low 1 | locus YER002W, strain NOP16, active compounds read low 1.01 | locus YER015W, strain faa2, active compounds read low 1 | locus YER016W, strain bim1, active compounds read low 0.989 | locus YER110C, active compounds read low 1.02 | locus YER111C, strain swi4, active compounds read low 1 | locus YER155C, strain BEM2 (second series), active compounds read low 0.913 | locus YER155C, strain BEM2, active compounds read low 1 | locus YER167W, strain BCK2, active compounds read low 1 | locus YFR010W, strain ubp6, active compounds read low 1.01 | locus YGL078C, strain dbp3, active compounds read low 1.01 | locus YGL086W, strain mad1, active compounds read low 1.01 | locus YGL167C, strain pmr1, active compounds read low 1.01 | locus YGL173C, strain kem1, active compounds read low 1 | locus YGL227W, strain vid30, active compounds read low 1.01 | locus YGL240W, strain doc1, active compounds read low 0.978 | locus YGL248W, strain PDE1, active compounds read low 1.01 | locus YGL253W, strain hxk2, active compounds read low 0.982 | locus YGR078C, strain PAC10, active compounds read low 1 and 1.01 | locus YGR135W, strain pre9, active compounds read low 0.998 | locus YGR252W, strain gcn5, active compounds read low 0.953 | locus YHR013C, strain ard1, active compounds read low 0.988 | locus YHR027C, strain rpn1, active compounds read low 1.01 | locus YHR030C, strain SLT2, active compounds read low 1 and 1.01 | locus YHR079C, strain IRE1 (second series), active compounds read low 1.01 | locus YHR079C, strain IRE1, active compounds read low 1.01 | locus YHR094C, strain hxt1, active compounds read low 1.01 | locus YHR129C, strain ARP1, active compounds read low 0.992 | locus YHR142W, strain chs7, active compounds read low 1 | locus YHR200W, strain rpn10, active compounds read low 1.01 | locus YIL066C, strain RNR3, active compounds read low 1.01 | locus YIL073C, strain SPO22, active compounds read low 1.01 | locus YIL125W, strain kgd1, active compounds read low 1.01 | locus YIR030C, strain dcg1, active compounds read low 1.01 | locus YJL092W, strain hpr5, active compounds read low 1 | locus YJL095W, strain BCK1 (second series), active compounds read low 1.01 | locus YJL095W, strain BCK1, active compounds read low 0.974 and 1.03 | locus YJL115W, strain asf1, active compounds read low 1.01 | locus YJL129C, strain trk1, active compounds read low 0.997 | locus YJL134W, strain LCB3, active compounds read low 1 | locus YJL154C, strain vps35, active compounds read low 1 | locus YJL164C, strain tpk1, active compounds read low 1.02 | locus YJL166W, strain qcr8, active compounds read low 1.02 | locus YJL168C, strain set2, active compounds read low 1.01 | locus YJL187C, strain SWE1 (second series), active compounds read low 1.01 | locus YJL187C, strain SWE1, active compounds read low 1.01 | locus YJR043C, strain POL32, active compounds read low 1.01 | locus YJR066W, strain TOR1, active compounds read low 0.939
